Assay outcomes from PubChem.
Hits are enriched below; roughly 1.4% of the tested compounds scored in any of these assays.
GRK2 inh = compounds blocking aptamer binding on GRK2 – biochemical, human GRK2, bead flow cytometry, HTS, primary screen. Beta-adrenergic receptor kinase 1 (Homo sapiens), P25098. FAM-aptamer displacement from GRK2. inhibition of aptamer binding, % at 10 µM. actives 0.59% (n = 330,000);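 active means inhibition of aptamer binding above 40%, roughly 3 SD of noise, on plates passing a quality check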;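 further: median bead fluorescence of bound FAM aptamer so fluorescent compounds give negative values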
A3G deaminase = APOBEC3G DNA deaminase inhibitors, primary screen, biochemical, fluorescence, single-stranded DNA substrate, uHTS; DNA dC->dU-editing enzyme APOBEC-3G (Homo sapiens), Q9HC16; recombinant A3G, ssDNA deamination FAM/TAMRA fluorescence; inhibition, % at 20 µM; actives 0.28% (n = 330,000);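 active means inhibition of at least 40% at 20 µM, with no more than 30% in the related APOBEC3A deaminase screen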
A3A deaminase = APOBEC3A ssDNA deaminase inhibitors, primary screen, selectivity assay for APOBEC3G inhibitor project, biochemical, FAM/TAMRA oligo cleavage fluorescence; DNA dC->dU-editing enzyme APOBEC-3A (Homo sapiens), P31941; actives 0.41% (n = 330,000); inhibition, % at 20 µM; recombinant A3A, FAM/TAMRA ssDNA deamination fluorescence;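 active means at least 40% inhibition at 20 µM here, with at most 30% in a related deaminase screen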
Target sequence (P31941 whole entry, looked up): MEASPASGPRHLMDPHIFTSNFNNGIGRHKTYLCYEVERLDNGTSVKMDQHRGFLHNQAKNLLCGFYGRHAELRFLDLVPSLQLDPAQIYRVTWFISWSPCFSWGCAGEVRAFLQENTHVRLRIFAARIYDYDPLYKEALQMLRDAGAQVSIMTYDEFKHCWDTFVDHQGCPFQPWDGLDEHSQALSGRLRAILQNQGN
VLA-4 inh = inhibition in human VLA-4 binding assay, primary screen, VLA-4 allosteric modulator project, MLPCN library, flow cytometry, VLA-4 expressing cells | inhibition, % (about 7 µM as worked out from the volumes in the protocol) | Integrin alpha-4 (Homo sapiens), P13612 | ligand binding flow cytometry | actives 0.2% (n = 330,000); in the data active means inhibition above about 50%
GRK2 inh confirm = GRK2 aptamer-displacing inhibitors, retest, confirmation, biochemical, cherry pick 1, bead flow cytometry | shares compounds with GRK2 inh | bead-bound GRK2, FAM-aptamer displacement | aptamer displacement, % at 10 µM | actives 4% (n = 2,000);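 active means aptamer displacement above 40%, near three times the noise of non-fluorescent compounds, on plates passing quality checks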;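 further: negative values mostly reflect intrinsic compound fluorescence rather than true enhancement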
Aptamer quench 1 = fluorescent aptamer quenching in GRK2 counter-screen dose response. 110 tested, under 10 active. fluorescence change (kMESF span), kMESF (test concentration not listed). Fluorescent RNA aptamer beads, flow cytometry; active compounds read high. shares compounds with GRK2 inh;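 active means compounds whose bead fluorescence drops by more than 37 kMESF across the dose range, marking them as dye quenchers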
Aptamer quench SP = counter-screen for GRK2 aptamer inhibitors: fluorescent aptamer quenchers | shares compounds with GRK2 inh | Carboxyfluorescein RNA aptamer on beads, flow cytometry quenching; active compounds read low | fluorescence response (% of DMSO), % at 10 µM | 2,000 tested, under 10 active | AID 504580;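 active means compounds that quench the bead-bound fluorescent RNA probe, cutting fluorescence to under half of the solvent control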;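 further: counterscreen run without GRK2 so only probe quenching by compound is measured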
APOBEC3A confirm = APOBEC3A deaminase inhibitors, retest, confirmation, selectivity assay for APOBEC3G inhibitor project, biochemical, single concentration, fluorescence readout; shares compounds with A3A deaminase; recombinant A3A, ssDNA deaminase UDG fluorescence assay; inhibition, % at 20 µM; actives 63% (n = 1,400);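 active means inhibition reaching a set limit, 80% of the first screen's cutoff, at 20 µM in any replicate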
UDG ctr A3A = E. coli UDG inhibitors, confirmation, counter-screen for APOBEC3A inhibitor project, biochemical, single concentration, fluorescence, FAM/TAMRA oligo. UDG counterscreen, FAM/TAMRA uracil oligo fluorescence. inhibition, % at 20 µM. 1,000 tested, under 10 active. shares compounds with A3A deaminase; call rule not given here
APOBEC3G confirm = APOBEC3G deaminase inhibitor retest, confirmation, biochemical, fluorescence, single-stranded DNA substrate, single concentration; recombinant A3G ssDNA deaminase, UDG/FAM-TAMRA fluorescence; shares compounds with A3G deaminase; AID 493152, 2011; actives 72% (n = 890); inhibition, % at 20 µM;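 active means inhibition reaching a set limit in any replicate at 20 µM, the limit being 80% of the first screen's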
UDG ctr A3G = E. coli UDG inhibitors, confirmation, counter-screen for APOBEC3G inhibitor project, biochemical, single concentration, fluorescence, FAM/TAMRA oligo | shares compounds with A3G deaminase | UDG counterscreen | AID 504715, 2011 | inhibition, % at 20 µM | 710 tested, under 10 active;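 active means compounds giving 40% or more inhibition at 20 µM in any one of the three replicates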;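 further: inhibitors lower the FAM signal released by uracil excision and alkaline cleavage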
Target sequence (P12295 whole entry, looked up): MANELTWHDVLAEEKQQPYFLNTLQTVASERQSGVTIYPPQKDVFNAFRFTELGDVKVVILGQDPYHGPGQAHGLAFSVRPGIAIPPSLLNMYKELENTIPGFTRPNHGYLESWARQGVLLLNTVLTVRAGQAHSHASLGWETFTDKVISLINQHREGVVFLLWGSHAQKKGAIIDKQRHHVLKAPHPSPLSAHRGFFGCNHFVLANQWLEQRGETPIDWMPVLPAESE
A number is an active result; – = inactive; · = no result shown.

SMILES	GRK2 inh	A3G deaminase	A3A deaminase	VLA-4 inh	APOBEC3A confirm	others
CC(=O)Nc1ccc(S(=O)(=O)NNC(=O)c2cccc(Cl)c2)cc1	92.0	75.6	–	–	·	GRK2 inh confirm=–;Aptamer quench SP=–;APOBEC3G confirm=–
COc1ccccc1-c1noc(CCC(=O)NC2CCCC2)n1	–	–	45	–	–	UDG ctr A3A=–
Clc1ccc(-c2cc(-c3ccccc3)on2)cc1	–	–	95	–	–	UDG ctr A3A=–
CCOc1ccc(NC(=O)c2cc3ccccc3cc2O)cc1	–	–	63.0	–	51.6	GRK2 inh confirm=–;Aptamer quench SP=–;UDG ctr A3A=–
COc1ccc(OCc2cc(C(=O)O)c(C)o2)cc1	64	–	53	–	34
C=C(C)C(=O)Nc1cccc(C2=NOC3(C2)C[C@@H](C(N)=O)N(C(=O)C(=C)C)C3)c1 (stereo partly drawn)	75.0	88.2	–	–	·	GRK2 inh confirm=43.2;Aptamer quench 1=–;Aptamer quench SP=–;APOBEC3G confirm=92.0;UDG ctr A3G=–
CC(C)C1CC(C(=O)Nc2ccccc2)C(=O)O1 (stereo not drawn)	–	–	–	–	·
Cc1cccc(C(=O)Oc2ccc(/C=N/NC(=O)c3cc(O)cc(O)c3)cc2)c1	–	–	69	–	77	UDG ctr A3A=–
CSCC[C@H](NC(=O)c1ccc(Cl)c(S(=O)(=O)N2CCCC2)c1)c1nc2ccccc2[nH]1	–	–	45	–	54	UDG ctr A3A=–
Cc1c(NC(=O)CSCc2ccc(Cl)cc2Cl)cccc1C(=O)O	–	–	–	–	·
COc1cc(/C=N\NC(=O)c2cccc(Cl)c2)ccc1Oc1ccc([N+](=O)[O-])cn1	–	–	–	–	·
CCOc1ccc(C(=O)c2nc3c(n2O)CCCC3)cc1	–	–	–	–	·	GRK2 inh confirm=–;Aptamer quench SP=–
O=C(C1CCCN(S(=O)(=O)c2cccc3nsnc23)C1)N1CC=C(c2ccccc2)CC1 (stereo not drawn)	–	–	–	–	·	GRK2 inh confirm=–;Aptamer quench SP=–
COc1ccc(NC(=O)c2ccc3c(c2)S(=O)(=O)c2ccccc2C3=O)cc1	–	–	–	–	·
COc1ccc(C(=O)OC(C)CN2CCOCC2)cc1 (stereo not drawn)	–	–	–	–	·
CC1(C)CC2CC(C)(CN2S(=O)(=O)c2cccc(C(=O)OCC(=O)NC(N)=O)c2)C1 (stereo not drawn)	–	–	54	–	–
C=C(C)C(=O)Nc1cccc(C2=NOC3(C2)C[C@H](C(N)=O)N(C(=O)/C=C/C)C3)c1 (stereo partly drawn)	70.0	86.3	–	–	·	GRK2 inh confirm=50.0;Aptamer quench 1=–;Aptamer quench SP=–;APOBEC3G confirm=91.3;UDG ctr A3G=–
CC(C)c1nnc(NC(=O)C2CCCN(C(=O)Nc3ccc(F)cc3)C2)s1 (stereo not drawn)	–	–	–	–	·	GRK2 inh confirm=–;Aptamer quench SP=–
CCc1nc(CNC(=O)c2cc(OC)c(OC)c(OC)c2)no1	–	–	48	–	73	UDG ctr A3A=–
CC(=O)c1cn(CC(=O)Nc2cccc(C)c2C)c2ccccc12	–	–	–	–	·
C=C(C)C(=O)Nc1cccc(C2=NOC3(C2)C[C@@H](C(N)=O)N(C(=O)/C=C/CC)C3)c1 (stereo partly drawn)	61.0	91.4	–	–	·	GRK2 inh confirm=41.2;Aptamer quench 1=–;Aptamer quench SP=–;APOBEC3G confirm=92.8;UDG ctr A3G=–
C=C(C)C(=O)Nc1cccc(C2=NOC3(C2)C[C@@H](C(N)=O)N(C(=O)c2ccc(Cl)cc2)C3)c1 (stereo partly drawn)	97.0	100.4	–	–	·	GRK2 inh confirm=91.7;Aptamer quench 1=–;Aptamer quench SP=–;APOBEC3G confirm=90.2;UDG ctr A3G=–
C=C(C)C(=O)Nc1cccc(C2=NOC3(C2)C[C@H](C(N)=O)N(C(=O)c2ccccc2)C3)c1 (stereo partly drawn)	48.0	62.8	–	–	·	GRK2 inh confirm=–;Aptamer quench 1=–;Aptamer quench SP=–;APOBEC3G confirm=65.3;UDG ctr A3G=–
C/C(=N\NC(=O)Cc1c(Cl)cccc1Cl)c1cccnc1	–	–	–	–	·
N=c1oc2cc(O)ccc2cc1C(=O)Nc1nc2ccccc2s1	–	·	·	–	·	GRK2 inh confirm=–;Aptamer quench SP=–
SMILES	GRK2 inh	A3G deaminase	A3A deaminase	VLA-4 inh	APOBEC3A confirm	others
OCCN1CCN(c2ncnc3nc[nH]c23)CC1	–	–	51	–	–	UDG ctr A3A=–
COc1cc(SC)ccc1C(=O)Nc1ccc(Br)cn1	–	–	–	–	·
O=C1NCCCC2c3c(cc(Br)c(O)c3Br)OC12N1CCOCC1 (stereo not drawn)	–	–	–	–	·
C[N+](C)(C)CCN1C(=O)CSC1=O	–	–	55	–	48	UDG ctr A3A=–
COc1cc(/C=C/c2[nH]c(=O)[nH]c(=O)c2[N+](=O)[O-])ccc1OCCC(C)C	–	–	–	–	·
O=C(CCC(=O)N1CCN(c2ccccc2F)CC1)N1CCN(c2ccccc2)CC1	–	–	–	–	·	GRK2 inh confirm=–;Aptamer quench SP=–
CCN1/C(=C/C=C/C=C/C=C/c2sc3ccccc3[n+]2CC)Sc2ccccc21	–	–	–	–	·
S=c1[nH]nc(-c2ccc(Cl)cc2)n1-c1ccc(Cl)cc1	–	–	–	–	·
O=C(NCc1ccccc1)c1cccc(NC(=O)C2CCC2)c1	·	·	·	·	·	GRK2 inh confirm=–;Aptamer quench SP=–
Cc1ccccc1OCC(=O)N/N=C/c1ccc([N+](=O)[O-])o1	–	–	–	–	·
